Source: PubChem BioAssay AID1345085 (National Center for Advancing Translational Sciences (NCATS), 2018)
Inconclusive results are not listed. Unmarked numbers belong to inactive results. Activity calls are given as the source filed them. Calls come from the whole dose curve; as a rule, active = well fitted cell-killing curve with a large enough effect; inconclusive = small, poorly fitted or top-dose-only effect, or effect the other way; inactive = no such curve, though single readings can be large or run the other way.

system: JEG-3; assay: Confirmatory qHTS for gynecologic anti-cancer compounds from libraries of approved drugs and bioactive compounds; conditions: gynecologic cancer cell panel viability, ATPlite luminescence, 48 h; series mostly up to 57.6 µM; activity change, negative = viability loss: at the top concentration; note: nearly all actives have a fitted effect of over 55% in size
Outline: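 Seeding 1,000 cells per well preceded overnight (16 h) attachment, after which 48 h drug treatment across 57.5 uM–0.977 nM (11 points) was applied. Remaining cellular ATP, detected by ATPlite luminescence, defined IC50.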
% is set by controls: 0 for no effect and ±100 for the full control effect; potency is the fitted concentration of half-maximal effect.

| SMILES | activity change, negative = viability loss | Potency |
| --- | --- | --- |
| Nc1ncn([C@@H]2O[C@H](CO)[C@@H](O)[C@H]2O)c(=O)n1 | -6.25% |  |
| COc1cc2ncnc(Nc3ccc(F)c(Cl)c3)c2cc1OCCCN1CCOCC1 | 4.26% |  |
| O=C1c2c(O)ccc(O)c2C(=O)c2c(NCCNCCO)ccc(NCCNCCO)c21 |  | 2.43 µM (active) |
| COc1cc2c(Oc3ccc(-c4cnc(Nc5ccc(F)cc5)n(C)c4=O)cc3F)ccnc2cc1OCCCN1CCOCC1 | 1.07% |  |
| COc1ccc2cc3[n+](cc2c1OC)CCc1cc2c(cc1-3)OCO2 |  | 3.85 µM (active) |
| Cc1ccc(C(=O)N(CCCN)C(c2nc3cc(Cl)ccc3c(=O)n2Cc2ccccc2)C(C)C)cc1 (stereo not given) |  | 0.0153 µM (active) |
| Cn1cc(-c2[nH]c3cc(NC(=O)[C@H](N)C4CCCCC4)cc4c3c2C=NNC4=O)cn1 |  | 7.69 µM (active) |
| O=C(CCCCCCNC(=O)c1cnc(N(c2ccccc2)c2ccccc2)nc1)NO |  | 7.69 µM (active) |
| C[C@]12CCC(=O)C=C1[C@@H]1C[C@@H]1[C@H]1[C@@H]3[C@@H]4C[C@@H]4[C@@]4(CCC(=O)O4)[C@@]3(C)CC[C@@H]12 | -18.8% |  |
| Cc1cc(C(=O)N2CCN(c3cccc(Cl)c3)CC2)n(-c2ccccc2)n1 |  | 3.43 µM (active) |
| CC[C@@]1(O)C(=O)OCc2c1cc1n(c2=O)Cc2cc3c(CN(C)C)c(O)ccc3nc2-1 |  | 1.09 µM (active) |
| Fc1cc(-c2cccc3ncc(-c4cnn(C5CCNCC5)c4)nc23)cc(F)c1CN1CCOCC1 |  | 30.6 µM (active) |
| FC(F)(F)c1ccc(/C=C/c2nc(COc3ccc(CCCCn4ccnn4)cc3)co2)cc1 |  | 0.0172 µM (active) |
| COc1cc(N2CCC(N(C)C)CC2)ccc1Nc1ncc(Cl)c(Nc2ccccc2P(C)(C)=O)n1 |  | 15.3 µM (active) |
| COc1ccccc1N1CCN(CC(O)COc2cccc3ccccc23)CC1 (stereo not given) | -19.4% |  |
| COc1ccc2c(c1)c(CC(=O)O)c(C)n2C(=O)c1ccc(Cl)cc1 | -15.1% |  |
| NC(=O)c1ccc2nc(-c3ccc(Oc4ccc(Cl)cc4)cc3)[nH]c2c1 |  | 21.7 µM (active) |
| CCC1C(=O)N(C)c2cnc(Nc3ccc(C(=O)NC4CCN(C)CC4)cc3OC)nc2N1C1CCCC1 (stereo not given) |  | 0.0153 µM (active) |
| O=c1[nH]c(=O)n([C@H]2C[C@H](O)[C@@H](CO)O2)cc1Br | -13.3% |  |
| CC1=C(/C=C/C(C)=C/C=C/C(C)=C/C(=O)Nc2ccc(O)cc2)C(C)(C)CCC1 |  | 21.7 µM (active) |
| Nc1ccc(C(=O)Nc2cccc(-c3nc(N4CCOCC4)c4oc5ncccc5c4n3)c2)cn1 |  | 5.44 µM (active) |
| CC(=O)c1cnc2ccc(-c3cc(Cl)c(O)c(Cl)c3)nc2c1NC1CCC(CN(C)C)CC1 (stereo not given) |  | 0.627 µM (active) |
| Cc1cc(Nc2nc(N[C@@H](C)c3ncc(F)cn3)ncc2Cl)n[nH]1 | 4.7% |  |
| Cc1cc(Nc2nc(N[C@@H](C)c3ccc(F)cc3)c(C#N)cc2F)n[nH]1 |  | 19.3 µM (active) |
| COCCOc1nc(-c2ccc(Cl)c(Cl)c2)n(-c2ccc(NC(=O)CCl)cc2)n1 |  | 19.3 µM (active) |
| Cc1ccccc1C(OCCN(C)C)c1ccccc1 (stereo not given) | 0.4% |  |
| Cc1cncc2cccc(S(=O)(=O)N3CCCN(C(=O)CN)C[C@@H]3C)c12 | -6.44% |  |
| O=C(Nc1cn[nH]c1-c1nc2ccc(CN3CCOCC3)cc2[nH]1)NC1CC1 |  | 12.2 µM (active) |
| Cc1nc(Nc2n[nH]c3c2CN(C(=O)NC(CN(C)C)c2ccccc2)C3(C)C)c2sccc2n1 (stereo not given) |  | 0.544 µM (active) |
| Cc1nc2ccc(CN(C)c3ccc(C(=O)NC(CCC(=O)O)C(=O)O)s3)cc2c(=O)[nH]1 (stereo not given) | -13.6% |  |
